The source of these data is PubChem BioAssay (NCATS).

A short description of assay [1]: qHTS Assay for Identifying Gametocytocidal Compounds (AID 743244; active = well fitted curve in the direction sought with a large enough effect; an effect the other way counts as inactive or inconclusive;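 also: % is scaled to controls: 0 for no effect and ±100 for the full control effect; actives lower the fluorescent signal which means gametocytes are killed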). The conditions noted are these: P. falciparum 3D7 stage III-V gametocytes, alamarBlue, 72 h; max response: stronger effect = lower value. A digest of the protocol:
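In this qHTS viability screen, late-stage 3D7 gametocytes are incubated with compound for 72 h, then with alamarBlue for 24 h; reduced resorufin fluorescence marks killing.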

Assay [2] is described as follows: qHTS profiling for inhibitors of Plasmodium falciparum (3D7) proliferation (AID 743322).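 Also: infected erythrocytes exposed to compound for 72 h before lysis; 100% = DMSO vehicle wells and 0% = 0.29 µM artemisinin.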 The note with it: P. falciparum 3D7 proliferation; at 28.7 µM (top of the series) unless noted. The procedure, abridged: (§1)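 Erythrocytes infected with P. falciparum (0.3% parasitemia, 2.5% hematocrit) incubated with compounds 72 h at 37 C, 5% CO2. Lysis with saponin/Triton buffer containing SYBR Green I, overnight at room temperature in the dark; DNA fluorescence (485/535 nm) normalised to 0.29 uM artemisinin and DMSO.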

Assay [3] in a line: qHTS profiling for inhibitors of Plasmodium falciparum (DD2) proliferation (AID 743323). The note with it: lower = more inhibition; at 28.7 µM (top of the series) unless noted. The procedure, abridged:
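Parasite proliferation measured via DNA-dye fluorescence, as uninfected erythrocytes lack DNA. Cultures at 0.3% parasitemia and 2.5% hematocrit incubated 72 h with compound; signal scaled between vehicle and 0.29 uM artemisinin wells.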

The nature of assay [4]: qHTS profiling for inhibitors of Plasmodium falciparum (HB3) proliferation (AID 743324; active = well fitted curve in the direction sought with a large enough effect; an effect the other way counts as inactive or inconclusive;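 also: 100% = DMSO vehicle wells and 0% = artemisinin-treated control wells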). The note with it: Plasmodium falciparum HB3 blood-stage proliferation; at 28.7 µM (top of the series) unless noted. A digest of the protocol: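 P. falciparum HB3 grown in erythrocytes (0.3% parasitemia, 2.5% hematocrit final) with compound for 72 h at 37 C, 5% CO2. Parasite DNA detected by SYBR Green after saponin/triton lysis overnight; normalized to 0.29 uM artemisinin and DMSO.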

Assay [5] is described as follows: qHTS profiling of the MIPE4 collection as inhibitors of Plasmodium falciparum (3D7) proliferation (AID 743344).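 Also: scaled between DMSO vehicle wells and 0.29 µM artemisinin as full inhibition.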 The conditions noted are these: P. falciparum 3D7 in erythrocytes, SYBR Green DNA fluorescence, 72 h; at 28.5 µM (top of the series) unless noted. The procedure, abridged:
as §1

A short description of assay [6]: qHTS profiling of the MIPE4 collection as inhibitors of Plasmodium falciparum (DD2) proliferation (AID 743345). The note with it: P. falciparum Dd2 in erythrocytes, SYBR Green DNA, 72 h; at 28.5 µM (top of the series) unless noted. The procedure, abridged: as §1
The nature of assay [7]: qHTS profiling of the MIPE4 collection as inhibitors of Plasmodium falciparum (DD2) proliferation (Rep 2) (AID 743346). The conditions noted are these: P. falciparum Dd2 in erythrocytes, SYBR Green DNA, 72 h; at 28.5 µM (top of the series) unless noted. A digest of the protocol:
as §1

Assay [8] is described as follows: Cell Proliferation Assay Versus the ED40515 IL2 Dependent ATL cell lines (AID 1053195; calls by dose curve). The conditions noted are these: ED40515 IL2-dependent ATL cells. A digest of the protocol: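 IL2-dependent ED40515 ATL cells grown with IL2, 1000 cells/well in phenol red-free RPMI + 5% FBS, exposed 48 hours at 37C. Viability by CellTiter-Glo luminescence after 15 min at RT; 9.2 uM bortezomib as control.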

Assay [9] is described as follows: High-throughput drug toxicity screening in the BPDCN cell line Gen2.2 (AID 1224824).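 Also: cells exposed to compounds for 48 h before reading.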 The conditions noted are these: Gen2.2 BPDCN cells; at 45.8 µM (top of the series) unless noted. A digest of the protocol:
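Gen2.2, 500 cells/well, phenol red-free RPMI/10% FBS/Pen-Strep; 48 h cpd, 37 °C/5% CO2; CTG lum, 15 min RT. Norm: DMSO = 100%, bortezomib 9.2 uM final = 0%.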

Assay [10] can be described thus: High-throughput drug toxicity screening in the BPDCN cell line Cal-1 (AID 1224825). The note with it: Cal-1 BPDCN cell viability, qHTS; at 45.8 µM (top of the series) unless noted. The procedure, abridged:
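500 Cal-1 cells/well, RPMI + glutamine + 10% FBS (phenol red-free); cpd added by pin tool; 48 h, 37C, 5% CO2; CTG 15 min RT, lumi read. Normalised: DMSO 100%, bortezomib 9.2 uM 0%.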

Assay [11] is described as follows: qHTS assay for measurement of the activity of small molecule inhibitors on Zika virus induced Caspase-3 activity in human astrocytoma cells (AID 1224859; active = well fitted curve in the direction sought with a large enough effect; an effect the other way counts as inactive or inconclusive;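 also: plate controls were ZIKV-infected untreated cells for no effect and uninfected cells for full effect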). The procedure, abridged:
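A cell-based luminescent caspase-3/7 assay used SNB-19 cells infected with ZIKV (2 FFU/cell) for 6 h following 1 h compound pretreatment.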

The nature of assay [12]: qHTS Screen of the MIPE 4.0 Collection Against Ewings Sarcoma (RDES) (AID 1259252; active = well fitted curve in the direction sought with a large enough effect; an effect the other way counts as inactive or inconclusive;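 also: 100% = DMSO-treated cells and 0% = medium-only wells without cells; nearly all actives have a fitted effect of over 35% in size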). A digest of the protocol:
(§2)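 CellTiter-Glo luminescence after 48 h compound exposure (titration) gave viability; percent activity used DMSO-treated cells as no inhibition and medium-only wells as full inhibition. Cells grown in RPMI/5% FBS, dosed 4 h post-seeding.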

Assay [13] can be described thus: qHTS Screen of the MIPE 4.0 Collection Against Ewings Sarcoma (EW8) (AID 1259255; active = well fitted curve in the direction sought with a large enough effect; an effect the other way counts as inactive or inconclusive; also: nearly all actives have a fitted effect of over 35% in size; also: potency is read from the fitted curve at half-maximal effect;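 as to viability: 100% = DMSO-treated cells and 0% = medium-only wells without cells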). A digest of the protocol: as §2
Assay [14] is described as follows: qHTS profiling of the MIPE4 collection as inhibitors of Plasmodium falciparum (HB3) proliferation (AID 743347).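 Also: plate controls were DMSO vehicle wells for no effect and artemisinin wells for full effect.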 The note with it: P. falciparum HB3 in erythrocytes, SYBR Green DNA, 72 h; at 28.5 µM (top of the series) unless noted. A digest of the protocol: as §1
Assay [15] can be described thus: qHTS assay for measurement of the activity of small molecule inhibitors on Zika virus induced Caspase-3 activity in human iPSC derived neural progenitor cells (hNPCs) (AID 1224857; active = well fitted curve in the direction sought with a large enough effect; an effect the other way counts as inactive or inconclusive; also: % of control where 0% means no effect; nearly all actives have a fitted effect of over 65% in size). A digest of the protocol:
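In medium with heparin 2 ug/ml and cyclopamine 2 uM, hNPCs (350 cells/well) received compound for one hour and then Zika virus at 2 FFU/cell; caspase activity was measured by Caspase-Glo 3/7 luminescence 6 h post-infection.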

The nature of assay [16]: qHTS Screen of the MIPE 4.0 Collection Against Ewings Sarcoma (TC71) (AID 1259253; active = well fitted curve in the direction sought with a large enough effect; an effect the other way counts as inactive or inconclusive; also: potency is read from the fitted curve at half-maximal effect; nearly all actives have a fitted effect of over 40% in size). A digest of the protocol:
as §2

Results filed as inconclusive are left out. Active and inactive are the calls of the source. Unless noted, no rule for the calls is given here.

Turning to `Cc1cc(C=c2sc3nc4ccccc4n3c2=O)c(C)n1-c1ccccc1`, the max response in assay [1] is 11.9% (inactive). Also, the remaining parasite growth % (stronger effect = lower value) in assay [2] amounted to 37.9%. In addition, the activity, percent of control in assay [3] stood at 101%. In assay [4], the remaining proliferation (% of control), lower = more inhibition came to 116%. Further, in assay [5], the parasite growth, % of DMSO control was 84.9%. The parasite growth remaining, % of DMSO control (lower = more inhibition) in [6] was 93.2%. Further, the parasite growth, % of control (lower = inhibition) in assay [7] is 73%. Besides, the Potency in assay [8] was 6.62 µM (active). Also, in assay [9], the cell viability, % of control (lower = more cytotoxic) is 74.1%. Also, in [10], the viability (% of control) amounted to 103%. Besides, the Potency result in [11], in assay [12] and in [13] was “inactive” in each case.
In the case of `CCOc1ccc(Cc2cc([C@@H]3O[C@H](CO)[C@@H](O)[C@H](O)[C@@H]3O)ccc2Cl)cc1`, the max response in [1] was 10.7% (inactive). Besides, in assay [2], the remaining parasite growth % (stronger effect = lower value) was determined as 46.7%. In addition, the activity, percent of control in assay [3] was 101%. In assay [4], the remaining proliferation (% of control), lower = more inhibition came out at 112%. The parasite growth, % of DMSO control in assay [5] is 136%. Moreover, the parasite growth, % of control (lower = inhibition) in assay [7] amounted to 103%. The growth, % of control in assay [14] worked out at 505%. Moreover, the Potency in assay [8] was 4.69 µM (active). In assay [9], the cell viability, % of control (lower = more cytotoxic) was 55.1%. Also, in assay [10], the viability (% of control) was 19.9%. Also, the Potency entry in assay [15], in assay [11] and in assay [13] was “inactive” in each case.
With `O=C(C1CC1)N1CC[C@@H](Cn2c(-c3ccc(-c4ccc5occc5c4)cc3)nc3cnccc32)C1`, in [1], the max response is -18.8% (inactive). Besides, the remaining parasite growth % (stronger effect = lower value) in [2] stood at 74.3%. For the same compound, the activity, percent of control in assay [3] is 74.7%. In addition, the remaining proliferation (% of control), lower = more inhibition in assay [4] was determined as 55.2%. Also, the parasite growth, % of DMSO control in assay [5] stood at 35%. Also, in assay [6], the parasite growth remaining, % of DMSO control (lower = more inhibition) came to 78.6%. Further, the parasite growth, % of control (lower = inhibition) in [7] came to 46.6%. The Potency in assay [8] was 16.6 µM (active); in assay [16] it was 16.6 µM (active); in [13], 13.2 µM (active). Moreover, the cell viability, % of control (lower = more cytotoxic) in assay [9] was 133%. Further, the viability (% of control) in assay [10] came out at 95.4%. For the same compound, the Potency result in assay [15], in assay [11] and in [12] was “inactive” throughout.
In the case of `Nc1cccc(S(=O)(=O)N2CCCN(S(=O)(=O)c3ccc4c(c3)OCCO4)CC2)c1`, the max response in assay [1] was 3.74% (inactive). Further, the remaining parasite growth % (stronger effect = lower value) in [2] came out at 111%. In addition, in assay [3], the activity, percent of control is 101%. For the same compound, the remaining proliferation (% of control), lower = more inhibition in assay [4] was 70.3%. Further, in assay [5], the parasite growth, % of DMSO control was 257%. Besides, in assay [7], the parasite growth, % of control (lower = inhibition) was 120%. Further, in [14], the growth, % of control amounted to 586%. In addition, the Potency in [8] and in assay [16] was 16.6 µM (active) each time. Also, the cell viability, % of control (lower = more cytotoxic) in [9] worked out at 162%. Moreover, the viability (% of control) in assay [10] was 104%. For the same compound, the Potency result in [15], in assay [11] and in [12] was “inactive” throughout.
